Laboratory results reported in the supplement of paper PMC7858590.
Where “and” joins values, the source holds several entries; their conditions need not be identical. Equal entries are not always repeated. ± gives the standard deviation of the averaged measurements. The full ranking holds about 3,800 compounds; the median of “cell shape (eccentricity) Z-score vs DMSO control” is about 1.1, and the lowest 2% start at about -4.7. The entries come from a sample that favours the lowest values as a whole.

test system: human monocyte-derived macrophages (M0); experiment: cell shape (eccentricity) Z-score vs DMSO control; higher = more elongated, M2-like morphology; conditions: 20 µM; 24 h; macrophage state: M0 (M-CSF)

First: C/C=C(/C)C(=O)O[C@H]1C=C(C)C[C@H](OC(=O)c2ccc(O)cc2)C2[C@](O)(C(C)C)CC[C@@]21C (stereo not given in full)
Second: CC(=O)NC(C(=O)O[C@H]1CCC(C)(C)[C@@H]2CC=C3C(=O)OCC3(O)[C@@]12C)C(C)C (stereo not given in full)
The “cell shape (Z-score)” value of the first is lower: -3.37 for the first, 0.522 ± 0.68 for the second.

Going from `CCN(CC)CCOc1ccc2c(c1)C(=O)c1cc(OCCN(CC)CC)ccc1-2` to `COc1cc(O)c2c(c1)C(=O)c1cc(C)cc(O)c1C2=O`, the “cell shape (Z-score)” value falls from 11.9 to 2.65.

Compared with `O=C1c2ccccc2-c2nc3nonc3nc21`, `N#Cc1nc2c(nc1C#N)-c1ccc(Cl)cc1C2=O` is higher in “cell shape (Z-score)” value: -6.25 for the first, 2.23 for the second.

First: CC1(C)CC[C@]2(C(=O)O)CC[C@]3(C)C(=CCC4[C@@]5(C)CC[C@H](O[C@@H]6OC[C@H](O)[C@H](O)[C@H]6O)[C@@](C)(CO)C5CC[C@]43C)C2C1 (stereo not given in full)
Second: C/C(=C\CC[C@@H](C)[C@H]1CC[C@@]2(C)C3CC[C@H]4C(C)(C)[C@@H](OC5OC(CO)C(OC6OC(CO)C(O)C(O)C6O)C(O)C5O)CC[C@@]45C[C@@]35CC(O)[C@]12C)C(=O)O (stereo not given in full)
The “cell shape (Z-score)” value of the first is lower: -2.37 for the first, 0.155 for the second.

Going from `Cc1cc(NS(=O)(=O)c2ccc(N)cc2)no1` to `Cc1noc(NS(=O)(=O)c2ccc(N)cc2)c1C`, the “cell shape (Z-score)” value rises from -8.11 to 2.76.

Going from `CNc1cc(NS(=O)(=O)c2ccc(N)cc2)nc(NC)n1` to `Nc1ccc(S(=O)(=O)NC(=O)c2ccccc2)cc1`, the “cell shape (Z-score)” value falls from 3.31 to 0.441.

Compared with `Cn1c(=O)c2c(n(C)c1=O)n(C)c(=O)n2C`, `O=C(O)CN1C(=O)c2cccc3cccc(c23)C1=O` is lower in “cell shape (Z-score)” value: 0.458 for the first, -6.86 for the second.

Compared with `Cc1cc(Nc2nc(N[C@@H](C)c3ncc(F)cn3)ncc2Cl)n[nH]1`, `O=C(O)Cn1c(C(=O)Nc2nc(-c3ccccc3Cl)cs2)cc2ccccc21` is lower in “cell shape (Z-score)” value: 7.45 for the first, 2.41 for the second.

Going from `CCCCCCCCCCCCCCCCCCc1ccc(C(=O)C=CC(=O)O)cc1` to `CCCCCCCCc1ccc(CCC(N)(CO)CO)cc1`, the “cell shape (Z-score)” value falls from 0.47 to -5.98 ± 2.9.

Going from `CCCCCCCCc1ccc(-c2ccc(C(=O)O)cc2)cc1` to `O=C(O)CCCN1C(=O)c2cccc3cccc(c23)C1=O`, the “cell shape (Z-score)” value falls from 7.84 to 1.83.

First: COc1cc(/C=C/C(=O)O[C@H]2CC[C@]34CC35CC[C@]3(C)[C@@H](C(C)CCC=C(C)C)CC[C@@]3(C)C5CCC4C2(C)C)ccc1O (stereo not given in full)
Second: C=C1CC(O)C2C(=C)C(=O)OC2C2C(=C)C(OC3OC(CO)C(O)C(OC(=O)/C=C/c4ccc(O)c(O)c4)C3O)CC12 (stereo not given)
The “cell shape (Z-score)” value of the first is higher: -1.25 for the first, -1.95 for the second.

Going from `Cc1cc(O)c2c(c1)C(=O)C1=C(C2=O)C(O)C(O)C(O)C1O` (stereo not given) to `Cc1cc(O)c2c(c1)C(=O)c1cccc(O)c1C2=O`, the “cell shape (Z-score)” value rises from -13.9 to 3.93.

First: COc1c(OC)c(O)c2c(=O)c(O)c(-c3ccccc3)oc2c1OC
Second: COc1cc2oc(-c3ccccc3)cc(=O)c2c(O)c1OC
The “cell shape (Z-score)” value of the first is higher: 4.23 for the first, 3.73 for the second.

Going from `CC(=O)O[C@@H]1[C@@H](O)[C@H](C)O[C@@H](O[C@H]2[C@@H]3C=CO[C@@H](O[C@@H]4O[C@H](CO)[C@@H](O)[C@H](O)[C@H]4O)[C@@H]3[C@@]3(CO)O[C@@H]23)[C@@H]1OC(=O)/C=C/c1ccc(O)cc1` to `C[C@H]1CN([C@@H](C)CO)S(=O)(=O)c2ccc(C#Cc3ccncc3)cc2O[C@@H]1CN(C)C(=O)Nc1ccc2c(c1)OCO2`, the “cell shape (Z-score)” value falls from -0.936 ± 2.8 to -10.9.

First: C=C1C(=O)O[C@@H]2/C=C(\C)CC/C=C(\C)CC[C@@H]12
Second: C=C1C(=O)O[C@H]2[C@H]1CC/C(C)=C/CC[C@@]1(C)O[C@@H]21
The “cell shape (Z-score)” value of the first is higher: -1.08 for the first, -3.88 for the second.

First: C=C1C(=O)O[C@@H]2[C@H]3O[C@]3(C)CC/C=C(/C)CC[C@@H]12
Second: C=C1C(=O)O[C@@H]2C[C@H](C)C3C[C@H](O)[C@H](O)[C@@]3(C)C[C@H]12 (stereo not given in full)
The “cell shape (Z-score)” value of the first is lower: -9.25 for the first, -2.78 ± 0.67 for the second.

`COc1nc(N)nc2c1ncn2[C@@H]1O[C@H](CO)[C@@H](O)[C@@H]1O` and `CN1C(C(=O)Nc2ccccn2)C(=O)c2ccccc2S1(=O)=O` (stereo not given) are within error of each other in “cell shape (Z-score)” value: 0.62 ± 1.5 for the first, 1.33 for the second.

Compared with `O=c1[nH]c2cc(Cl)ccc2c(O)c1-c1cccc(Oc2ccccc2)c1`, `C[C@H]1CN([C@@H](C)CO)S(=O)(=O)c2ccc(C#Cc3ccccc3F)cc2O[C@H]1CN(C)C(=O)Cc1ccncc1` is higher in “cell shape (Z-score)” value: -0.358 for the first, 2.68 for the second.

Compared with `CC(=O)C(C#N)C(=O)Nc1cc(Br)ccc1Br` (stereo not given), `C[C@@H]1CN([C@H](C)CO)S(=O)(=O)c2ccc(C#Cc3ccncc3)cc2O[C@H]1CN(C)C(=O)Nc1ccc2c(c1)OCO2` is higher in “cell shape (Z-score)” value: -5.16 for the first, 3.81 for the second.

`CN[C@H]1CC[C@@H](c2ccc(Cl)c(Cl)c2)c2ccccc21` was tested, and the “cell shape (Z-score)” value was -5.32.

In the case of `CCN(CC)CCNC(=O)c1c(C)[nH]c(/C=C2\C(=O)Nc3ccc(F)cc32)c1C`, the “cell shape (Z-score)” value is reported as 10.3 and 12.2.
